Data as given in PubChem BioAssay (NCI).
About 83,000 compounds went through this panel and 20% of them were active in at least one assay; those are over-represented in the sample as a whole.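 Treatment: one concentration, 48 hours, 96-well format. Scoring: percent growth, with anything below 10 considered active.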

Legend:
Assay in all cases: NCI-60 one-dose screen, 48 h (100 = growth as untreated, 0 = no growth, -100 = all killed)
Details in all cases: 10 µM unless noted
HCT-15 colon = test system: HCT-15 colon
HT29 colon = test system: HT29 colon
SNB-19 CNS = test system: SNB-19 CNS
U251 CNS = test system: U251 CNS
PC-3 prostate = test system: PC-3 prostate
SK-MEL-5 melanoma = test system: SK-MEL-5 melanoma
UACC-62 melanoma = test system: UACC-62 melanoma
SK-MEL-28 melanoma = test system: SK-MEL-28 melanoma
LOX IMVI melanoma = test system: LOX IMVI melanoma

Measured: growth

CCCCCCC(=O)NC1=C(N2CC2)C(=O)C(NC(=O)CCCCCC)=C(N2CC2)C1=O
inactive: HCT-15 colon 69% | HT29 colon 19.2% | SNB-19 CNS 60.6% | U251 CNS 52.1% | PC-3 prostate 35.4% | SK-MEL-5 melanoma 52.4% | UACC-62 melanoma 30.6% | SK-MEL-28 melanoma 81.5%

CNC(=O)Oc1ccc(N(C)C)cc1C(C)C
inactive: HCT-15 colon 102% | HT29 colon 98.2% | SNB-19 CNS 101% | U251 CNS 101% | SK-MEL-5 melanoma 99.4% | UACC-62 melanoma 102% | LOX IMVI melanoma 105% | SK-MEL-28 melanoma 101%

COc1cc2c(=O)n(C3CCCCCCC3)c3c4cc[nH]c4ncc3c2cc1OC
inactive: HCT-15 colon 62.4% | HT29 colon 66.8% | SNB-19 CNS 55.2% | U251 CNS 12.7% | PC-3 prostate 65.8% | SK-MEL-5 melanoma 64.2% | UACC-62 melanoma 89.1% | LOX IMVI melanoma 41.5% | SK-MEL-28 melanoma 85.5%
